PubChem BioAssay AID651642 (Sanford-Burnham Center for Chemical Genomics, 2012)
Activity calls are given as the source filed them.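 How the source made its calls: active means average half-effect concentration of 10 µM or less in every one of the four cell panels; inactive means the rest.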

The compounds below were run on HL-1 (assay: protection of cardiomyocytes from stress damage, SAR follow-up, cell-based, panel, H9c2 and HL-1, H2O2, 2-deoxyglucose, ATP luminescence (AID 651642)). Conditions: H9c2/HL-1 cardiomyocyte 2-deoxyglucose damage, mean of runs, with 2-deoxyglucose.

Question: `CCOC(=O)c1cccc(NC(=O)CNC(=O)c2cc(-c3cc(OC)c(OC)c(OC)c3)nc3ccc(C)cc23)c1` was tested. Which outcome did it give?
Answer: The outcome was “active”.

Question: Which outcome does the source give for `COc1cc(-c2cc(C(=O)Nc3cccc(C(=O)N(C)C)c3)c3ccccc3n2)cc(OC)c1OC` here?
Answer: Its outcome is “inactive”.

Question: How did the outcome turn out when `COc1cc(-c2cc(C(=O)Nc3cccc(C(C)=O)c3)c3cc(Br)ccc3n2)cc(OC)c1OC` was run?
Answer: Its outcome is “inactive”.

Question: `COc1cc(-c2cc(C(=O)NCC(=O)Nc3cccc(C(C)=O)c3)c3ccccc3n2)cc(OC)c1OC` was tested. Which outcome did it give?
Answer: The outcome was “active”.

Question: How did the outcome turn out when `CCNC(=O)c1cccc(NC(=O)c2cc(-c3cc(OC)c(OC)c(OC)c3)nc3ccccc23)c1` was run?
Answer: Its outcome is “active”.

Question: How did the outcome turn out when `COc1ccc2c(c1OC)C(=O)N1c3ccccc3C(=O)N(Cc3ccccc3)C21` (configuration not stated) was run?
Answer: Its outcome is “inactive”.

Question: How did the outcome turn out when `COc1cc(-c2cc(C(=O)Nc3cccc(C(=O)O)c3)c3ccccc3n2)cc(OC)c1OC` was run?
Answer: Its outcome is “inactive”.

Question: How did the outcome turn out when `CCOC(=O)c1cccc(NC(=O)CNC(=O)c2cc(-c3cc(OC)c(OC)c(OC)c3)nc3ccccc23)c1` was run?
Answer: The outcome was “inactive”.

Question: With `COc1cc(-c2cc(C(=O)Nc3cccc(C(=O)NC4CC4)c3)c3ccccc3n2)cc(OC)c1OC` as the compound, how does the outcome read?
Answer: Its outcome is “active”.

Question: `CCOC(=O)c1cccc(NC(=O)c2cc(-c3cc(OC)c(OC)c(OC)c3)nc3ccc(Br)cc23)c1` was tested. Which outcome did it give?
Answer: The outcome was “inactive”.

Question: For `COc1cc(-c2cc(C(=O)NCC(=O)Nc3cccc(C(C)=O)c3)c3cc(Br)ccc3n2)cc(OC)c1OC`, which outcome is on record?
Answer: The outcome was “active”.

Question: For `COc1ccc2nc(-c3cc(OC)c(OC)c(OC)c3)cc(C(=O)Nc3cccc(C(C)=O)c3)c2c1`, which outcome is on record?
Answer: Its outcome is “inactive”.

Question: How did the outcome turn out when `COc1cc(-c2cc(C(=O)NCC(=O)Nc3cccc(C(C)=O)c3)c3cc(F)ccc3n2)cc(OC)c1OC` was run?
Answer: Its outcome is “active”.

Question: For `COc1cc(-c2cc(C(=O)NCC(=O)Nc3cccc(C(C)=O)c3)c3cc(C)ccc3n2)cc(OC)c1OC`, which outcome is on record?
Answer: Its outcome is “inactive”.

Question: For `COc1cc(-c2cc(C(=O)Nc3cccc(C(C)=O)c3)c3cc(F)ccc3n2)cc(OC)c1OC`, which outcome is on record?
Answer: The outcome was “inactive”.

Question: With `COc1cc(-c2cc(C(=O)Nc3cccc(C(C)=O)c3)c3cccc(Cl)c3n2)cc(OC)c1OC` as the compound, how does the outcome read?
Answer: The outcome was “inactive”.

Question: With `COc1ccc2c(c1OC)C(=O)N1c3ccccc3C(=O)N(Cc3ccncc3)C21` (configuration not stated) as the compound, how does the outcome read?
Answer: The outcome was “inactive”.

Question: Which outcome does the source give for `COc1cc(-c2cc(C(=O)Nc3cccc(C(=O)NCc4ccccc4)c3)c3ccccc3n2)cc(OC)c1OC` here?
Answer: The outcome was “active”.

Question: `CCOC(=O)c1ccc(NC(=O)c2cc(-c3cc(OC)c(OC)c(OC)c3)nc3ccccc23)cc1` was tested. Which outcome did it give?
Answer: The outcome was “inactive”.

Question: For `CCOC(=O)c1cccc(NC(=O)c2cc(-c3cc(OC)c(OC)c(OC)c3)nc3ccc(Cl)cc23)c1`, which outcome is on record?
Answer: The outcome was “inactive”.

Question: How did the outcome turn out when `CCOC(=O)c1cccc(NC(=O)c2cc(-c3cc(OC)c(OC)c(OC)c3)nc3ccc(OC)cc23)c1` was run?
Answer: Its outcome is “inactive”.

Question: `CCOC(=O)c1cccc(NC(=O)c2cc(-c3cc(OC)c(OC)c(OC)c3)nc3ccccc23)c1` was tested. Which outcome did it give?
Answer: Its outcome is “inactive”.

Question: Which outcome does the source give for `CCOC(=O)c1cccc(NC(=O)CNC(=O)c2cc(-c3cc(OC)c(OC)c(OC)c3)nc3ccc(Br)cc23)c1` here?
Answer: Its outcome is “active”.

Question: For `COc1ccc2c(c1OC)C(=O)N1c3ccccc3C(=O)N(Cc3ccccc3Br)C21` (configuration not stated), which outcome is on record?
Answer: Its outcome is “inactive”.

Question: Which outcome does the source give for `COc1cc(-c2cc(C(=O)Nc3cccc(C#N)c3)c3ccccc3n2)cc(OC)c1OC` here?
Answer: The outcome was “inactive”.

Question: With `CCOC(=O)c1cccc(NC(=O)CNC(=O)c2cc(-c3cc(OC)c(OC)c(OC)c3)nc3ccc(OC)cc23)c1` as the compound, how does the outcome read?
Answer: The outcome was “active”.

Question: With `COc1cc(-c2cc(C(=O)Nc3cccc(C(N)=O)c3)c3ccccc3n2)cc(OC)c1OC` as the compound, how does the outcome read?
Answer: The outcome was “inactive”.

Question: For `COc1ccccc1CN1C(=O)c2ccccc2N2C(=O)c3c(ccc(OC)c3OC)C12` (configuration not stated), which outcome is on record?
Answer: The outcome was “active”.

Question: For `COC(=O)CNC(=O)c1cc(-c2cc(OC)c(OC)c(OC)c2)nc2ccccc12`, which outcome is on record?
Answer: Its outcome is “inactive”.

Question: Which outcome does the source give for `CCOC(=O)c1ccccc1NC(=O)c1cc(-c2cc(OC)c(OC)c(OC)c2)nc2ccccc12` here?
Answer: The outcome was “inactive”.

Question: With `COc1ccc2c(c1OC)C(=O)N1c3ccccc3C(=O)N(Cc3cccc(Cl)c3Cl)C21` (configuration not stated) as the compound, how does the outcome read?
Answer: Its outcome is “active”.

Question: `COc1ccc2c(c1OC)C(=O)N1c3ccccc3C(=O)N(Cc3ccccc3C)C21` (configuration not stated) was tested. Which outcome did it give?
Answer: The outcome was “active”.
